Measurements from PubChem BioAssay (EPA / NIEHS).
Activity calls are given as the source filed them. The calls were made as follows: active = hit-call score of the fitted dose curve at least 0.9, where 1 is the maximum; inactive = score below 0.9.

Assay: APR_HepG2_CellCycleArrest_72hr: Apredica 72-hour HepG2 Assay for Cell Cycle Arrest (AID 2282914)
Details: high-content imaging, actives raise or lower the signal
Procedure: APR_HepG2_72hr is a cell-based, multiplexed-readout assay that uses HepG2, a human liver cell line, with measurements taken at 72 hours after chemical dosing in a 384-well plate.APR_HepG2_CellCycleArrest_72hr is one of 10 assay component(s) measured or calculated from the APR_HepG2_72hr assay. It is designed to make measurements of cell phenotype, a form of morphology reporter, as detected with fluorescence intensity signals by HCS Fluorescent Imaging technology.Data from the assay component APR_HepG2_CellCycleArrest_72hr was analyzed into 1 assay endpoint. This assay endpoint, APR_HepG2_CellCycleArrest_72hr, was analyzed with bidirectional fitting relative to DMSO as the negative control and baseline of activity. Using a type of morphology reporter, measures of all nuclear dna for gain or loss-of-signal activity can be used to understand the signaling at the pathway-level as they relate to the gene . Furthermore, this assay endpoint can be referred to as a primary readout, because this assay has produced multiple assay endpoints where this one serves a signaling function. To generalize the intended target to other relatable targets, this assay endpoint is annotated to the cell cycle intended target family, where the subfamily is arrest.
Cells were treated with dimethyl sulfoxide (DMSO) as a solvent control at a final concentration of 0.5% v/v or with compounds in DMSO with a resulting final DMSO concentration of 0.5% v/v. Compound treatment was done at concentrations of 0.39, 0.78, 1.56, 3.12, 6.24, 12.5, 25, 50, 100, and 200 uM in duplicate on each plate. Cells were treated with compounds for 1, 24, or 72 hr. Carbonyl […] m-chloro-phenylhydrazone (CCCP) and taxol were used as positive controls for mitochondrial function and cytoskeletal stability, respectively; DMSO served as the negative control for this experiment. Cells were fixed by the direct addition of 50 uL formaldehyde in Hank's Balanced Salt Solution (HBSS) to a final concentration of 3.7%. After incubation in the fixation medium for 30 min at room temperature (293-298 K), cells were rinsed twice with HBSS and treated with cell permeabilization buffer (16 uL of 0.5% Triton X-100) for 10 min at room temperature (293-298 K) before labeling. For mitochondrial membrane potential and mitochondrial measurements, pre-fixed cells were incubated with 50 uL of MitoTracker Red CMXRos (Invitrogen) at a concentration of 250 nM for 30 min before fixation. In the remaining cases, post-fixed cells were labeled by incubation with a multiplexed mixture of primary antibodies in HBSS for 60 min at room temperature (293-298 K) to detect immunoreactivity of c-Jun (1:500), phospho-histone H3 (1:100), phospho-histone H2A.x (1:200), p53 (1:400), alpha-tubulin (1:200) and Hoechst 33342 (2 ug/mL). Cells were labeled for multiplexed imaging on two separate plates: a) Hoechst 33342, MitoTracker Red, phospho-histone H3, and alpha-tubulin, and b) Hoechst 33342, phospho-histone H2A.x, and c-Jun. A final rinse with HBSS (50 uL) was performed before analysis. The primary and secondary antibodies for the proteins were phospho-histone H3 (rabbit anti-phospho-histone H3 and FITC-donkey anti-rabbit IgG), phospho-histone H2A.x (mouse anti-phospho-histone H2A.x and FITC-donkey anti-mouse IgG), c-Jun (rabbit anti-phospho-c-Jun and Cy3-donkey anti-rabbit IgG), p53 (sheep anti-p53 and Cy5-donkey anti-sheep IgG), alpha-tubulin (mouse anti-alpha-tubulin and Cy5-donkey anti-mouse IgG). These antibodies are available as the CellCiphr HepG2 assay kit (Millipore).Digital images of each well were captured using a Cellomics ArrayScan VTI (Thermo Scientific Cellomics) (0.8 NA objective, 0.63x optical coupler, and XF-93 filter set) at 20x magnification. The images were acquired using the autofocus feature of the ArrayScan instrument, which entails the following steps. First, the camera focuses on channel 1 (Hoechst 33342), where nuclei are identified. Second, a Z offset of 1 um is used for capturing mitochondria (MitoTracker Red). […]

| SMILES | outcome | AC50 |
| --- | --- | --- |
| c1cc2ccc3cccc4ccc(c1)c2c34 | inactive |  |
| CC1=C2C[C@H]3[C@@H](CC=C4C[C@@H](O)CC[C@@]43C)[C@@H]2CC[C@]12O[C@@H]1C[C@H](C)CN[C@H]1[C@H]2C | inactive |  |
| ClC1=C(Cl)[C@]2(Cl)[C@@H]3[C@H]4C[C@H]([C@@H]5O[C@H]45)[C@@H]3[C@@]1(Cl)C2(Cl)Cl | inactive |  |
| CCOCCOC(C)=O | inactive |  |
| c1ccc(-c2ccccc2)cc1 | inactive |  |
| O=C(O)C(F)(F)C(F)(F)C(F)(F)C(F)(F)C(F)(F)C(F)(F)C(F)(F)C(F)(F)F | inactive |  |
| Cc1cc2c3c(c1)C(c1ccccc1)=N[C@@H](NC(=O)c1ccncc1)C(=O)N3CC2 | inactive |  |
| CC#Cc1cc(C)nc(Nc2ccccc2)n1 |  | 96.1 µM (active) |
| CCC(=O)O[C@H]1CC[C@H]2[C@@H]3CCC4=CC(=O)CC[C@]4(C)[C@H]3CC[C@]12C | inactive |  |
| CC(C)C(=O)OCC(C)(C)C(OC(=O)C(C)C)C(C)C (stereo not given) | inactive |  |
| CC(C)(c1ccccc1)c1ccc(O)cc1 | inactive |  |
| Nn1cnnc1 | inactive |  |
| CC(c1ccc(O)cc1)(c1ccc(O)cc1)c1ccc(O)cc1 | inactive |  |
| O=S(=O)(O)C(F)(F)C(F)(F)C(F)(F)C(F)(F)F | inactive |  |
| Cc1ccccc1CO[C@@H]1C[C@@]2(C(C)C)CC[C@]1(C)O2 | inactive |  |
| N#Cc1ccc(N(CC(N)=O)CC(F)(F)F)cc1C(F)(F)F | inactive |  |
| COc1ccc(O)c(C(C)(C)C)c1 | inactive |  |
| Clc1ccc(Cl)cc1 | inactive |  |
| CCC(C)c1cc([N+](=O)[O-])cc([N+](=O)[O-])c1O (stereo not given) |  | 75.8 µM (active) |
| O=C(NC(=O)c1c(F)cccc1F)Nc1cc(Cl)c(OC(F)(F)C(F)F)c(Cl)c1 | inactive |  |

| SMILES | outcome | AC50 |
| --- | --- | --- |
| CCC(C)(CC)c1cc(NC(=O)c2c(OC)cccc2OC)on1 | inactive |  |
| Clc1ccc(C(Cl)(Cl)Cl)cc1 | inactive |  |
| O=NN(c1ccccc1)c1ccccc1 | inactive |  |
| Oc1ccc(Cl)cc1Cl | inactive |  |
| Cc1ccccc1[N+](=O)[O-] | inactive |  |
| CN(C)CCO | inactive |  |
| Nc1ccc(-c2ccc(N)cc2)cc1 | inactive |  |
| CCNc1nc(NC(C)C)nc(SC)n1 | inactive |  |
| CC(C)(O)C(=O)Nc1ccc([N+](=O)[O-])c(C(F)(F)F)c1 | inactive |  |
| C1CC2OC2CC1C1CO1 (stereo not given) | inactive |  |
| CN(C)c1nc(=O)n(C2CCCCC2)c(=O)n1C | inactive |  |
| CCCCCCOC(=O)c1ccccc1C(=O)OCCCCCC |  | 109 µM (active) |
| Cc1cccc([N+](=O)[O-])c1 | inactive |  |
| Oc1ccc(C(c2ccc(O)cc2)(C(F)(F)F)C(F)(F)F)cc1 | inactive |  |
| O=C(O)C(F)(F)C(F)(F)C(F)(F)C(F)(F)C(F)(F)C(F)(F)C(F)(F)C(F)(F)C(F)(F)F |  | 66.8 µM (active) |
| C=CC(N)=O | inactive |  |
| Cc1cccc(C)c1N | inactive |  |
| CO/C=C(/C(=O)OC)c1ccccc1COc1cccc(C(F)(F)F)n1 | inactive |  |
| CCCN(CCC)N=O | inactive |  |
| ClC1=C(Cl)[C@]2(Cl)[C@@H]3[C@@H]4C[C@@H]([C@H]5O[C@@H]45)[C@@H]3[C@@]1(Cl)C2(Cl)Cl |  | 39.2 µM (active) |
